Compounds with a hit are over-represented: about 3.5% of the library has one in this group of screens.
Bead autofluor – compound fluorescence in toxin protease inhibitor counterscreen | compound autofluorescence counterscreen, microsphere flow cytometry; active compounds read high | fluorescence intensity (test concentration not listed) | hit rate 3.1% among 360,000 | AID 624483; in the data active means fluorescence intensity above about 16000; inconclusive means no clear call, values can overlap the other calls
BoNT A protease – blocks Botulinum neurotoxin A light chain protease; multiplex microsphere protease substrate cleavage, flow cytometry; inhibition, % at 10 µM; hit rate 0.17% among 360,000; AID 588499; further: plate controls were buffer without enzyme for full effect and enzyme alone for no effect
BoNT F protease – blocks Botulinum neurotoxin F light chain protease. Multiplex microsphere protease cleavage assay, flow cytometry. inhibition, % at 10 µM. hit rate 0.22% among 360,000. AID 588497; in the data active means inhibition above about 35%, passing the limit was not always enough; inconclusive means no clear call, values can overlap the other calls; further: plate controls were buffer without enzyme for full effect and enzyme alone for no effect
3CLpro inhibitor – SARS-CoV 3CLpro protease inhibition; recombinant SARS-CoV 3CLpro, quenched FRET peptide cleavage; hit rate 0.14% among 290,000; P0C6X7; inhibition, % at 6 µM; AID 1706; in the data active means inhibition above about 12%
Anthrax LF inh2 – inhibitors of Bacillus anthracis lethal factor protease; multiplex microsphere protease cleavage assay, LF; inhibition, % at 10 µM; hit rate 0.12% among 360,000; AID 588501; further: plate controls were buffer without enzyme for full effect and enzyme alone for no effect
* = called active by the depositor; ? = inconclusive; nt = not tested or not shown. Unless noted, no stated cut-off is given here; in the data, active means inhibition above about 30%; inconclusive means no clear call, values can overlap the other calls; inactive means below that.

SMILES | Bead autofluor | BoNT A protease | BoNT F protease | 3CLpro inhibitor | Anthrax LF inh2
CCc1ccc(Nc2nnc(SCC(=O)N(C)C3CCS(=O)(=O)C3)s2)cc1 (configuration not stated) | 4193 | 0 | -1 | 6 | 0
O=C1C(Cl)=C(NCCCN2CCOCC2)C(=O)N1CCc1ccccc1 | 22919* | 0 | -2 | 0 | -9
CCC(=O)Nc1nc2cc(OC)ccc2s1 | 8830 | 1 | -4 | -3 | -6
COc1cccc(CN2CCNC(=O)C2CC(=O)NCCOc2cccnc2)c1OC (configuration not stated) | 2547 | -1 | -2 | 5 | 0
CCOc1cc(C2NC(=O)NC(C)=C2C(=O)NCc2ccccc2)c(Cl)cc1O (configuration not stated) | 20868* | 0 | 1 | 0 | 0
O=C(NN1C(=O)/C(=C/c2cccs2)SC1=S)c1cccnc1 | 5764 | 0 | 1 | -1 | -12
C[C@H](CO)N1C[C@H](C)[C@@H](CN(C)C(=O)NC2CCCCC2)Oc2c(NC(=O)Nc3ccc4c(c3)OCO4)cccc2C1=O | 3992 | 0 | -1 | nt | 7
COc1cccc(CNCCNC(=O)c2nonc2N)c1 | 24154* | -5 | -9 | 2 | -3
CCOc1ccc(N/C=C/C(=O)c2ccc3ccccc3c2)c([N+](=O)[O-])c1 | 16459* | 0 | 0 | 10 | -2
COc1cc(C)ccc1OCC(=O)NC1CCCCCC1 | 3837 | 0 | 5 | nt | -5
CCCn1c(NCc2ccco2)nc2c1c(=O)n(C)c(=O)n2C | 2495 | 0 | -10 | -2 | -2
Cc1ccccc1/C(N)=N/OC(=O)/C=C/c1ccccc1 | 22804* | 1 | 0 | 4 | -4
O=C1/C(=C/c2cccc([N+](=O)[O-])c2)CSc2ccc(Cl)cc21 | 3778 | ? | ? | 1 | 30*
O=C(O)CC1NC(=S)N(c2ccccc2)C1=O (configuration not stated) | 8217 | 1 | 2 | -2 | -1
CCC(C)(C)n1nnnc1C(c1cc2ccc(OC)cc2[nH]c1=O)N1CCc2ccccc21 (configuration not stated) | 17938* | ? | -4 | -8 | 6
COc1ccc(NC(=O)CN(c2ccc(C)cc2)S(=O)(=O)c2c(C)nn(C)c2C)cc1OC | 22939* | 0 | 2 | -2 | -4
Cc1ccc(C)c(NC(=O)C2CCC(C)(C(=O)O)C2(C)C)c1 (configuration not stated) | 24078* | -4 | -6 | -3 | -1
N/C(=N\OC(=O)C(c1ccccc1)c1ccccc1)c1cccnc1 | 11168 | 0 | -15 | 8 | -5
Cc1cc(C(=O)CSc2nc3ccccc3c(=O)[nH]2)c(C)n1CC1CCCO1 (configuration not stated) | 4355 | 0 | -4 | 1 | -4
O=C(C1CC(=O)N(C2CCCC2)C1)N1CCN(c2ccccc2)CC1 (configuration not stated) | 5021 | 3 | 5 | -2 | 0
CC(=O)Nc1ccc(NC(=O)CN(c2cccc(C)c2)S(C)(=O)=O)cc1 | 22430* | 0 | -3 | 7 | -2
COc1ccc(NC(=O)CC2C(=O)N(C)C(=S)N2Cc2cccs2)cc1 (configuration not stated) | 10968 | -2 | -21 | -4 | 0
Cc1ccc(C(=O)Nc2ccc(S(=O)(=O)N3CCOCC3)cc2)cc1 | 2060 | 0 | -3 | 2 | 2
O=C(NCc1ccco1)c1cccnc1-c1nc2ccccc2s1 | 10014 | 0 | -6 | -3 | -6
COc1cccc(C2N(c3ccc(Cl)c(Cl)c3)C(=O)C3CCCN32)c1OC (configuration not stated) | 4672 | 2 | 13 | -8 | 7
SMILES | Bead autofluor | BoNT A protease | BoNT F protease | 3CLpro inhibitor | Anthrax LF inh2
Fc1cccc(/C=N/NC(=S)Nc2ccccc2Cl)c1 | 2012 | 0 | -3 | 4 | -3
CCC(=O)Nc1ccc(S(=O)(=O)Nc2cccc(C)c2)cc1OC | 23804* | -2 | -3 | 0 | 0
O=C(Nc1ccccc1)c1c(F)cccc1F | 8895 | 1 | -5 | -2 | -2
N#Cc1cc2c(nc1SCC(=O)NCc1ccc3c(c1)OCO3)CCCCC2 | 18758* | 2 | 0 | 4 | -1
CCOC(=O)C1(S(=O)(=O)c2ccc(Cl)cc2)CCN(Cc2ccc(Cl)cc2)CC1 | 23017* | 1 | -1 | -6 | -6
Cc1nnc(SCCn2c(Br)nc3c2c(=O)n(C)c(=O)n3C)s1 | 5889 | -1 | -17 | -2 | -7
CCN(CC)S(=O)(=O)c1ccc(C(=O)Nc2c3c(nn2C(C)(C)C)CS(=O)(=O)C3)cc1 | 23143* | 0 | 0 | 2 | -1

High-throughput results from PubChem.
